Consider twelve compounds from PubChem BioAssay (NCI).

Compounds without any hit were thinned out: in the full panel of roughly 83,000, 20% have a hit.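 In brief: 96-well plates, 48 h treatment, single concentration, percent growth endpoint.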 A number with no mark means an inactive call. Calls of active or inactive are those of the source. Rule for the calls: active = growth percent below 10; inactive = the rest.

Holding throughout (experiment): NCI-60 one-dose screen, 48 h (100 = growth as untreated, 0 = no growth, -100 = all killed)
One assay deals with SN12C renal. The settings on record: 10 µM unless noted.
The next assay has as its system UO-31 renal. The following applies: 10 µM unless noted.
The subject of the next assay is TK-10 renal. The settings on record: 10 µM unless noted.
For the next assay, the system named is ACHN renal. The settings on record: 10 µM unless noted.
The next assay relates to CAKI-1 renal. The following applies: 10 µM unless noted.
A further assay concerns A498 renal. The settings on record: 10 µM unless noted.
Another assay has as its system CCRF-CEM leukemia. The following applies: 10 µM unless noted.
Another assay concerns MOLT-4 leukemia. The following applies: 10 µM unless noted.
A further assay has as its system SR leukemia. The settings on record: 10 µM unless noted.
In a further assay the test system is RPMI-8226 leukemia. The following applies: 10 µM unless noted.
For a further assay, the system named is OVCAR-8 ovarian. The following applies: 10 µM unless noted.
For the next assay, the system named is OVCAR-5 ovarian. The following applies: 10 µM unless noted.
A further assay deals with OVCAR-4 ovarian. The settings on record: 10 µM unless noted.
The test system of another assay is SK-OV-3 ovarian. The settings on record: 10 µM unless noted.
Another assay has as its system OVCAR-3 ovarian. The following applies: 10 µM unless noted.
The subject of another assay is HS 578T breast. The following applies: 10 µM.
The next assay deals with NCI/ADR-RES ovarian. The following applies: 10 µM unless noted.
In another assay the test system is IGROV1 ovarian. The settings on record: 10 µM unless noted.

As to `c1ccc2c(Cc3csc4ccccc34)csc2c1`, the growth in the assay with SN12C renal was 97.1%; in the assay on UO-31 renal, 47.5%; in the assay on TK-10 renal it was 106%; in the assay on ACHN renal, 93.1%; with CAKI-1 renal, 81.2%; in the assay with A498 renal, 107%. Besides, the growth was 94.2% in the assay on CCRF-CEM leukemia; 87% with MOLT-4 leukemia; 50% in the assay on SR leukemia; 94.8% in the assay with RPMI-8226 leukemia; 101% with OVCAR-8 ovarian; 101% with OVCAR-5 ovarian. Moreover, the growth is 88.3% in the assay with OVCAR-4 ovarian; 77.7% in the assay with SK-OV-3 ovarian; 92.5% with OVCAR-3 ovarian; 104% with HS 578T breast; 81.9% in the assay on NCI/ADR-RES ovarian.
`CC(C)NC(=O)OCC#CCOC(=O)NC(C)C`: the growth in the assay with SN12C renal is 102%; with UO-31 renal it was 79.8%; with ACHN renal it was 108%; in the assay with CAKI-1 renal, 91.7%; in the assay with A498 renal it was 104%; with CCRF-CEM leukemia it was 103%. In addition, the growth was 101% in the assay with MOLT-4 leukemia; 102% in the assay on SR leukemia; 103% with RPMI-8226 leukemia; 115% in the assay on OVCAR-8 ovarian; 110% with OVCAR-5 ovarian; 121% in the assay on OVCAR-4 ovarian. For the same compound, the growth is 94.8% in the assay on SK-OV-3 ovarian; 90.6% with IGROV1 ovarian; 108% with OVCAR-3 ovarian; 115% in the assay with HS 578T breast; 109% with NCI/ADR-RES ovarian.
For `COc1cc(C2CC(c3ccc(Cl)cc3)=NN2C=O)ccc1OS(=O)(=O)c1ccc(C)cc1` (centres undefined), the growth is 97.1% in the assay with SN12C renal; 85.2% in the assay with UO-31 renal; 110% in the assay with TK-10 renal; 90.9% in the assay on ACHN renal; 81.4% with CAKI-1 renal; 76.3% in the assay on CCRF-CEM leukemia. Moreover, the growth with MOLT-4 leukemia was 91.5%; in the assay with SR leukemia it was 99.8%; in the assay with RPMI-8226 leukemia it was 82.4%; with OVCAR-8 ovarian, 90.3%; in the assay on OVCAR-5 ovarian, 87.2%; with OVCAR-4 ovarian, 112%. Also, the growth in the assay on SK-OV-3 ovarian is 96.3%; in the assay with IGROV1 ovarian, 94.4%; in the assay with OVCAR-3 ovarian, 102%; in the assay with HS 578T breast it was 86.8%.
For the compound `Nc1nc(N)c2c(n1)NC(c1sc(Cl)nc1Cl)CC(c1ccc3c(c1)OCO3)=N2` (centres undefined), the growth in the assay on SN12C renal was 35.2%; in the assay with UO-31 renal, 30.4%; with TK-10 renal, 50.6%; in the assay on CAKI-1 renal, 26.5%; in the assay with A498 renal, -2.91% (active); in the assay on CCRF-CEM leukemia it was 11.1%. Also, the growth in the assay with MOLT-4 leukemia is 25.3%; in the assay on SR leukemia, 17.1%; in the assay on RPMI-8226 leukemia it was 27.1%; with OVCAR-8 ovarian it was 40.5%; in the assay on OVCAR-5 ovarian, 66.3%; in the assay on OVCAR-4 ovarian, 86%. Moreover, the growth was 17.4% in the assay on SK-OV-3 ovarian, 34.2% in the assay on IGROV1 ovarian, 10.4% in the assay on OVCAR-3 ovarian and 10.8% with HS 578T breast.
`Cc1cc(C)c2c(n1)sc1c(Nc3ccc(O)cc3)ncnc12`: the growth in the assay with SN12C renal was 21.5%; in the assay on UO-31 renal, -10.3% (active); in the assay with TK-10 renal it was 59.1%; in the assay on CAKI-1 renal, 15.8%; with A498 renal, 18.6%; in the assay with CCRF-CEM leukemia, 16.6%. Also, the growth in the assay with SR leukemia is 13.4%; with RPMI-8226 leukemia, 39%; in the assay with OVCAR-8 ovarian, 10.8%; in the assay on OVCAR-5 ovarian, 55.4%; in the assay with OVCAR-4 ovarian, 90.6%; with SK-OV-3 ovarian, 30.5%. Further, the growth with IGROV1 ovarian was 68.2%; in the assay with HS 578T breast, 82.5%; with NCI/ADR-RES ovarian, 19.1%.
On to `Cc1ccc2cc3c(NC(=O)c4cccnc4)nn(C)c3nc2c1`, for which the growth with SN12C renal was 101%; in the assay on UO-31 renal, 78.6%; in the assay on TK-10 renal, 103%; in the assay with ACHN renal, 89%; with CAKI-1 renal it was 85.7%; with A498 renal, 91.7%. In addition, the growth with CCRF-CEM leukemia is 72.2%; in the assay on MOLT-4 leukemia, 94.3%; in the assay with SR leukemia, 95.8%; in the assay with RPMI-8226 leukemia, 76.3%; in the assay on OVCAR-8 ovarian it was 94.6%; in the assay on OVCAR-5 ovarian it was 102%. In addition, the growth is 97.1% with OVCAR-4 ovarian; 94.2% with SK-OV-3 ovarian; 91.1% in the assay on OVCAR-3 ovarian; 96% with HS 578T breast; 95% with NCI/ADR-RES ovarian.
`C=CCn1c(C)nc2cc(Nc3nc(N4CCOCC4)nc4nc[nH]c34)ccc21`: the growth is 84.3% in the assay on SN12C renal; 87.4% in the assay with UO-31 renal; 92.4% in the assay on TK-10 renal; 93.7% in the assay on ACHN renal; 93.8% with CAKI-1 renal; 37.5% in the assay on A498 renal. Further, the growth in the assay with CCRF-CEM leukemia is 89.9%; with MOLT-4 leukemia, 74.4%; in the assay with SR leukemia, 85.6%; in the assay on RPMI-8226 leukemia, 71.9%; in the assay with OVCAR-8 ovarian it was 87.3%; with OVCAR-4 ovarian, 88.4%. In addition, the growth with SK-OV-3 ovarian is 82.6%; with IGROV1 ovarian, 72.9%; in the assay on OVCAR-3 ovarian, 97.7%; in the assay on HS 578T breast, 57.3%; in the assay on NCI/ADR-RES ovarian, 108%.
Take `COc1ccc(Nc2ncnc3c2sc2nc(C)cc(C)c23)cc1`: the growth in the assay on SN12C renal is 99.7%; with UO-31 renal, 91.5%; in the assay with ACHN renal it was 97.2%; in the assay with CAKI-1 renal, 99.2%; with CCRF-CEM leukemia, 104%; in the assay on MOLT-4 leukemia, 95.9%. Further, the growth with RPMI-8226 leukemia is 101%; with OVCAR-8 ovarian, 95%; in the assay with OVCAR-4 ovarian, 95.2%; in the assay with SK-OV-3 ovarian, 118%; with IGROV1 ovarian, 99.4%; in the assay on HS 578T breast it was 93%. In addition, in the assay with NCI/ADR-RES ovarian, the growth is 108%.
On to `Cc1nc2ccc(Nc3nc(N4CCOCC4)nc(N4CCN(C)CC4)n3)cc2n1Cc1ccccc1`, for which the growth is 113% with SN12C renal; 62.7% in the assay on UO-31 renal; 94.7% with ACHN renal; 102% with CAKI-1 renal; 40.6% with A498 renal; 79.9% in the assay on CCRF-CEM leukemia. Besides, the growth in the assay with SR leukemia is 24.9%; with RPMI-8226 leukemia, 65.4%; in the assay with OVCAR-8 ovarian it was 93.6%; with OVCAR-5 ovarian it was 101%; with OVCAR-4 ovarian, 112%; in the assay on SK-OV-3 ovarian it was 96.2%. Further, the growth in the assay with IGROV1 ovarian was 98.2%; in the assay on OVCAR-3 ovarian, 94.7%.
For `CCCCn1cnc(-c2cc(-c3ccccc3)cc(C(F)(F)F)c2)n1`, the growth with SN12C renal was 98.2%; with UO-31 renal, 87.9%; in the assay with TK-10 renal it was 102%; in the assay with ACHN renal it was 106%; in the assay with CAKI-1 renal, 91.5%; in the assay with A498 renal, 70.9%. The growth was 97.1% with CCRF-CEM leukemia; 88.8% in the assay on MOLT-4 leukemia; 89.5% with SR leukemia; 98.2% with RPMI-8226 leukemia; 97.5% in the assay on OVCAR-8 ovarian; 113% with OVCAR-5 ovarian. The growth in the assay on OVCAR-4 ovarian is 106%; with SK-OV-3 ovarian, 105%; with OVCAR-3 ovarian it was 103%; in the assay on HS 578T breast, 101%; in the assay on NCI/ADR-RES ovarian, 103%.
Take `CC(C)(C)c1ccc(Cn2c(-c3nonc3N)nc3ccccc32)cc1`: the growth in the assay with SN12C renal is 73.6%; with UO-31 renal it was 51.4%; with TK-10 renal, 81.9%; with ACHN renal, 77.3%; in the assay with CAKI-1 renal, 62.2%; in the assay on A498 renal, 80.1%. The growth was 46.7% with CCRF-CEM leukemia; 62.6% in the assay with MOLT-4 leukemia; 28.2% in the assay on SR leukemia; 61.9% in the assay on RPMI-8226 leukemia; 80.1% in the assay with OVCAR-8 ovarian; 98.4% with OVCAR-4 ovarian. Moreover, the growth with SK-OV-3 ovarian is 61%; in the assay with IGROV1 ovarian it was 66.6%; with OVCAR-3 ovarian, 69%; in the assay on HS 578T breast it was 85.1%; with NCI/ADR-RES ovarian, 75.8%.
`CCCOC(=O)C1c2cc3c(cc2CC(C)C1C(=O)OCCC)OCO3` (centres undefined): the growth with SN12C renal is 104%; in the assay on UO-31 renal, 65.7%; with TK-10 renal, 94.2%; in the assay with ACHN renal, 101%; with A498 renal, 99.8%; in the assay with MOLT-4 leukemia, 90.9%. Also, the growth in the assay on SR leukemia is 90.7%; in the assay with RPMI-8226 leukemia, 99.8%; in the assay with OVCAR-8 ovarian, 102%; in the assay with OVCAR-5 ovarian it was 84.7%; with OVCAR-4 ovarian, 88.7%; with SK-OV-3 ovarian it was 101%. The growth with NCI/ADR-RES ovarian was 81.4%.
